# Values without a mark were called inactive. Records with an inconclusive call do not appear. Entries that show only a call come without a potency. Calls of active or inactive are those of the source. Unless noted, calls come from the whole dose curve.
# What was measured:
# [1] = qHTS assay for measurement of the activity of small molecule inhibitors on Zika virus induced Caspase-3 activity in human iPSC derived neural progenitor cells (hNPCs) (AID 1224857; active = well fitted inhibition curve with a large enough effect; note: nearly all actives have a fitted effect of over 65% in size)
# In short: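 hNPCs seeded 350 cells/well, cultured 16–20 h; compounds added 1 h before ZIKV (2 FFU/cell), 37 C 6 h. Caspase-Glo 3/7 luminescence after 30 min RT; % inhibition from induction scaled to uninfected (0%) and infected (100%) wells.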
# [2] = qHTS assay for measurement of the activity of small molecule inhibitors on Zika virus induced Caspase-3 activity in human astrocytoma cells (AID 1224859; active = well fitted inhibition curve with a large enough effect)
# In short: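 Luminescence read-out (Caspase-Glo 3/7, 30 min RT) of caspase activity in SNB-19 cells infected 6 h with ZIKV, 2 FFU/cell, after 1 h compound pretreatment; % inhibition from induction normalised to uninfected (0%) and infected (100%) wells.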
# [3] = Natriuretic polypeptide receptor (hNpr1) antagonism - Pilot counterscreen GloSensor control cell line (AID 1347045); note: potency is the fitted concentration of half-maximal effect; for activity change, negative = inhibition: series mostly up to about 38 µM
# In short: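 HEK293 cGMP-sensor cells; 2% GloSensor reagent 2 h RT; LOPAC compounds in 1:5 titrations 30-50 min; 50 uM SNP 20 min; luminescence pre-read and post-read.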
# [4] = target: Atrial natriuretic peptide receptor 1 (Homo sapiens) (UniProt P16066); assay: Natriuretic polypeptide receptor (hNpr1) antagonism - Pilot screen (AID 1347049);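 note: HEK293 cells with hNpr1 and GloSensor cGMP luciferase stimulated by 0.1 nM hNppA; agonist-evoked cGMP luminescence read 20 min after hNppA addition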; note: potency is the fitted concentration of half-maximal effect; for activity change, negative = inhibition: series mostly up to about 58 µM
# Atrial natriuretic peptide receptor 1 (Homo sapiens), sequence (P16066 whole entry, looked up): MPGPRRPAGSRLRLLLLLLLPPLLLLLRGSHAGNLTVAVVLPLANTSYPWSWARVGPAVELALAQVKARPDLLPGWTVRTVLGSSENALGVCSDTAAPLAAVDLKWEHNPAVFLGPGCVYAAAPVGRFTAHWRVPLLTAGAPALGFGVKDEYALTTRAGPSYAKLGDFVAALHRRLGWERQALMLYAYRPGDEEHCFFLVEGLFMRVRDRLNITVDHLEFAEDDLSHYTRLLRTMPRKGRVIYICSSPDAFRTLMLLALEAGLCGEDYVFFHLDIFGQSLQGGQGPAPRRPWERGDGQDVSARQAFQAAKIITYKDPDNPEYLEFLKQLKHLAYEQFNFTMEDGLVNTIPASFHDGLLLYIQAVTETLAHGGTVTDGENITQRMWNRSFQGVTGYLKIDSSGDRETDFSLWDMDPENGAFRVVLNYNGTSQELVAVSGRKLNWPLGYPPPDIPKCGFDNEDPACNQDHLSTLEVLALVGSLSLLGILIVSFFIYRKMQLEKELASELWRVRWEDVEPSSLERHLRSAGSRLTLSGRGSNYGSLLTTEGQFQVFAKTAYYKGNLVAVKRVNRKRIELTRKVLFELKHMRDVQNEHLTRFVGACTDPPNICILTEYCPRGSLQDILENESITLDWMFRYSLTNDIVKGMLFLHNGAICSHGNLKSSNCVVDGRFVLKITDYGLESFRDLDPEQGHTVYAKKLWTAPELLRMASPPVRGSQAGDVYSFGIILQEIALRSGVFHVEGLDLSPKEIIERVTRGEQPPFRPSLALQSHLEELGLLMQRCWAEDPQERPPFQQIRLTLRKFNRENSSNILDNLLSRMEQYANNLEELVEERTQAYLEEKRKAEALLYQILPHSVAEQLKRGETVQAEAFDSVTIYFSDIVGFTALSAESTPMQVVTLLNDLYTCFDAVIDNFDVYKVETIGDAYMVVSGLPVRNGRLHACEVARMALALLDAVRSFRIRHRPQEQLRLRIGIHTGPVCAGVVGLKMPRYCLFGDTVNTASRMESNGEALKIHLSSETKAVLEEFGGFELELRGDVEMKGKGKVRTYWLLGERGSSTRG
# In short: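 Cells expressing receptor plus cGMP biosensor are seeded and incubated overnight at 37C, then loaded with GloSensor reagent (2% final) at room temperature for 2 h. Library compounds go on for 30 min. A pre-read precedes agonist (hNppA, 0.1 nM final) and a 20-min readout.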
# [5] = target: Atrial natriuretic peptide receptor 2 (Homo sapiens) (UniProt P20594); assay: Natriuretic polypeptide receptor (hNpr2) antagonism - Pilot subtype selectivity assay (AID 1347050); note: potency is the fitted concentration of half-maximal effect
# Atrial natriuretic peptide receptor 2 (Homo sapiens), sequence (P20594 whole entry, looked up): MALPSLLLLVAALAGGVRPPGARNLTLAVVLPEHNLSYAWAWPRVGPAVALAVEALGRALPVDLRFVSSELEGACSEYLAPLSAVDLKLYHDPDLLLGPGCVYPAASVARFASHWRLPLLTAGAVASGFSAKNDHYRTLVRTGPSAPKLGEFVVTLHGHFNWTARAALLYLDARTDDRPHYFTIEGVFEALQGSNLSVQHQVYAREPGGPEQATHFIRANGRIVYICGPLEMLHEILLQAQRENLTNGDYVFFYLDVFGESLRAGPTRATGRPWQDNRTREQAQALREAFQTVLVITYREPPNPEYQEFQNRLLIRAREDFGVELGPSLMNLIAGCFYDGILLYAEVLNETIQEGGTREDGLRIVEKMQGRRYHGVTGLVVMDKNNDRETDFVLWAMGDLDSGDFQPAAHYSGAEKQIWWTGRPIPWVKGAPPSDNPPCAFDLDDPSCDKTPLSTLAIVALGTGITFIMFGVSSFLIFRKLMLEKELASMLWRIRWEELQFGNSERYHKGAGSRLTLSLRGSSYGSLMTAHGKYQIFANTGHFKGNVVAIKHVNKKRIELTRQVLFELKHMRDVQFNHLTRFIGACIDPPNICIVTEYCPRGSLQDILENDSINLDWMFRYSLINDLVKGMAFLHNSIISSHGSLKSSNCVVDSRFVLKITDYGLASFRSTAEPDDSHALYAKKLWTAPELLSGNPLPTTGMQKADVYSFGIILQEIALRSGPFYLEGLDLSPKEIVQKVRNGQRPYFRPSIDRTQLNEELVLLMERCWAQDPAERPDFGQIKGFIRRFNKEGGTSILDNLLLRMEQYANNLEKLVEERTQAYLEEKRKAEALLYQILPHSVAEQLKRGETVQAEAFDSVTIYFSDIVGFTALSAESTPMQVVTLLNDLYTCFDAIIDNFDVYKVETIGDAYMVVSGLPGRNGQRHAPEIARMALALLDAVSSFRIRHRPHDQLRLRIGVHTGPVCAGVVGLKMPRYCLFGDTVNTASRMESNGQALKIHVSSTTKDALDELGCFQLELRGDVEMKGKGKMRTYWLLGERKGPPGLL
# In short: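 Read-out: GloSensor luminescence (CCD imager), baseline vs post-stimulation. HEK293 cells expressing hNpr2; compounds pre-incubated 30-50 min at ambient temperature; hNppC 1 nM final, 20 min.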
SMILES,Potency [1],Potency [2],Potency [3],Potency [4],Potency [5],"activity change, negative = inhibition [5]"
COC(=O)C(C)(N)Cc1ccc(O)cc1 (stereo not given),inactive,inactive,inactive,inactive,inactive,–
CC#CCOC(=O)c1c(C)nc2sc3c(c2c1N)CCC(O)C3 (stereo not given),inactive,inactive,inactive,inactive,inactive,–
COc1ccccc1N1CCN(CCCNc2c(C)c(=O)n(C)c(=O)n2C)CC1,inactive,inactive,inactive,inactive,inactive,–
N[C@@H](Cc1ccc(F)cc1)C(=O)O,inactive,inactive,inactive,inactive,inactive,–
Fc1ccc(CN(C2=NCCN2)c2c(Cl)cccc2Cl)cc1,inactive,inactive,inactive,inactive,inactive,–
CC(O)C(O)[C@H]1CNc2nc(N)[nH]c(=O)c2N1 (stereo not given in full),inactive,inactive,inactive,inactive,inactive,–
C[C@H]1CC2C3CCC4=CC(=O)C=C[C@]4(C)[C@@]3(Cl)[C@@H](O)C[C@]2(C)[C@@]1(O)C(=O)CO (stereo not given in full),inactive,inactive,inactive,inactive,inactive,–
CC(C)[C@@H]1CC[C@@H](C)C[C@@H]1P(=O)(c1ccccc1)c1ccccc1,inactive,inactive,inactive,inactive,inactive,–
CNc1ncnc2c1ncn2[C@H]1C[C@H](OP(=O)(O)O)[C@@H](COP(=O)(O)O)O1,inactive,inactive,inactive,inactive,inactive,–
NCCCCN,inactive,inactive,inactive,inactive,inactive,–
CC(N)(C(=O)O)c1ccc(C(=O)O)cc1 (stereo not given),inactive,inactive,inactive,inactive,inactive,–
O=C(O)/C(=C/c1c(C(=O)O)[nH]c2cc(Cl)cc(Cl)c12)c1ccccc1,inactive,inactive,inactive,inactive,inactive,–
N[C@H](C(=O)O)[C@H](Cc1ccccc1)C(=O)O,inactive,inactive,inactive,inactive,–,-2% [at 1.53 µM]
NC(=O)CC[C@H](N)C(=O)O,inactive,inactive,inactive,inactive,inactive,–
NC(=O)c1ccccc1,inactive,inactive,inactive,inactive,inactive,–
NCCCCN=C(N)N,inactive,inactive,inactive,inactive,inactive,–
C[N+](C)(C)CC=O,inactive,inactive,inactive,inactive,inactive,–
NC(N)=[N+]1CCc2ccccc2C1,inactive,inactive,inactive,inactive,inactive,–
CCN(c1nc(N)c(C(=O)N=C(N)N)nc1Cl)C(C)C,inactive,inactive,inactive,inactive,inactive,–
CN(CC[C@@H](Oc1ccc(C(F)(F)F)cc1)c1ccccc1)CC(=O)O,inactive,inactive,inactive,inactive,inactive,–
O=c1ccc2c(OCCCCc3ccccc3)c3ccoc3cc2o1,inactive,inactive,inactive,inactive,inactive,–
COC(=O)C(N)Cc1ccc(Cl)cc1 (stereo not given),inactive,inactive,inactive,inactive,inactive,–
O=c1[nH]c(=S)[nH]c(-c2ccccc2)c1Cc1c(O)ccc2ccccc12,inactive,inactive,inactive,inactive,inactive,–
CCOC(=O)C12CC1/C(=N/O)c1ccccc1O2 (stereo not given),inactive,inactive,inactive,inactive,inactive,–

SMILES,Potency [1],Potency [2],Potency [3],Potency [4],Potency [5],"activity change, negative = inhibition [5]"
CC1CNCCN1S(=O)(=O)c1cccc2cnccc12 (stereo not given),inactive,inactive,inactive,inactive,inactive,–
C=C1C[C@@]23CC[C@H]4[C@@](C)(CCC[C@@]4(C)C(=O)OC4OC(CO)C(O)C(O)C4O)[C@@H]2CC[C@]1(OC1OC(CO)C(O)C(O)C1OC1OC(CO)C(O)C(O)C1O)C3 (stereo not given in full),inactive,inactive,inactive,inactive,inactive,–
OCC1NCC(O)C(O)C1O (stereo not given),inactive,inactive,inactive,inactive,inactive,–
CC(=O)C(C)=O,inactive,inactive,inactive,inactive,inactive,–
Cc1cc(Cn2cnc3c2C[C@@H](C(=O)O)N(C(=O)C(c2ccccc2)c2ccccc2)C3)ccc1N,inactive,inactive,inactive,inactive,inactive,–
C=CCN1CCc2c(cc(O)c(O)c2Cl)C(c2ccccc2)C1 (stereo not given),inactive,inactive,inactive,inactive,inactive,–
Cc1nc2n(c(=O)c1CCN1CCC(c3noc4cc(F)ccc34)CC1)CCCC2O (stereo not given),inactive,inactive,inactive,inactive,inactive,–
O=C(O)/C=C/c1cnc[nH]1,inactive,inactive,inactive,inactive,inactive,–
O=C(O)Cc1ccc(O)c(O)c1,inactive,inactive,inactive,inactive,inactive,–
C=CC1(C)CC(=O)C2(O)C(C)(O1)C(OC(C)=O)C(O)C1C(C)(C)CCC(O)C12C (stereo not given),inactive,inactive,inactive,inactive,inactive,–
Nc1nc2c(cnn2CCc2ccccc2)c2nc(-c3ccco3)nn12,inactive,inactive,inactive,inactive,inactive,–
CC(C)(C)c1cc(/C=C(\C#N)C(N)=S)cc(C(C)(C)C)c1O,inactive,inactive,1170 nM (active),3380 nM (active),4650 nM (active),–
COc1ccccc1N1CCN(CCCCNC(=O)c2ccc3ccccc3c2)CC1,inactive,inactive,inactive,inactive,inactive,–
CC(C)C[C@H](NC(=O)[C@H](O)[C@H](N)Cc1ccccc1)C(=O)O,inactive,inactive,inactive,inactive,inactive,–
O=c1onc2cnc3ccccc3n12,inactive,inactive,261 nM (active),inactive,inactive,–
[N-]=[N+]=Nc1ccc(C(=O)CSC[C@H](NC(=O)CC[C@H](N)C(=O)O)C(=O)NCC(=O)O)cc1,inactive,inactive,inactive,inactive,inactive,–
O=[N+]([O-])c1cccc2cn[nH]c12,inactive,inactive,inactive,inactive,inactive,–
CSc1nc(N)c2ncn([C@@H]3O[C@H](COP(=O)(O)OP(=O)(O)O)C(O)[C@H]3O)c2n1 (stereo not given in full),inactive,inactive,inactive,inactive,inactive,–
O=c1ccn([C@@H]2O[C@H](COP(=O)(O)OP(=O)(O)O)[C@@H](O)[C@H]2O)c(=O)[nH]1,inactive,inactive,inactive,inactive,inactive,–
CCCCCCCCCCCCCCC[C@H](O)[C@H](N)CO,inactive,inactive,inactive,inactive,inactive,–
CCCn1c(=O)c2[nH]c(C3CCCC3)nc2n(CCC)c1=O,inactive,inactive,inactive,inactive,inactive,–
COc1ccc(NC(=O)c2ccc(-c3ccc(-c4noc(C)n4)cc3C)cc2)cc1N1CCN(C)CC1,inactive,inactive,inactive,inactive,inactive,–
c1ccc(CN2CCC3(CCCc4ccccc43)CC2)cc1,inactive,inactive,inactive,inactive,inactive,–
Oc1cc(O)c2c(c1)O[C@H](c1ccc(O)c(O)c1)[C@@H](O)C2,inactive,inactive,inactive,inactive,inactive,–

SMILES,Potency [1],Potency [2],Potency [3],Potency [4],Potency [5],"activity change, negative = inhibition [5]"
NCC(O)(CS(=O)(=O)O)c1ccc(Cl)cc1 (stereo not given),inactive,inactive,inactive,inactive,inactive,–
C[C@H](O)C(=O)C1=Nc2c(nc(N)[nH]c2=O)NC1,inactive,inactive,inactive,inactive,inactive,–
C=CCN1CCc2cc(O)c(O)cc2C(c2ccccc2)C1 (stereo not given),inactive,inactive,inactive,inactive,inactive,–
N[C@@H](Cc1c[nH]c2ccccc12)C(=O)O,inactive,inactive,inactive,inactive,inactive,–
N[C@@H](CS(=O)O)C(=O)O,inactive,inactive,inactive,inactive,inactive,–
C#CCn1c(=O)c2c(ncn2C)n(C)c1=O,inactive,inactive,inactive,inactive,inactive,–
O=S(=O)(c1cccc2c(Cl)cccc12)N1CCCNCC1,inactive,inactive,inactive,inactive,inactive,–
Nc1ccc(N2C(=O)c3ccccc3C2=O)c(Cl)c1,inactive,inactive,inactive,inactive,inactive,–
NC(=Nc1ccccc1)NC(=O)c1nc(Cl)c(N)nc1N,inactive,inactive,inactive,inactive,inactive,–
COCc1nc2c([nH]1)c(=O)n(C)c(=O)n2CC(C)C,inactive,inactive,inactive,inactive,inactive,–
C/C(=C\c1ccc(C(=O)O)cc1)c1ccc2c(c1)C(C)(C)CCC2(C)C,inactive,inactive,inactive,inactive,inactive,–
OC[C@H]1O[C@@H](n2cnc3cncnc32)[C@H](O)[C@@H]1O,inactive,inactive,inactive,inactive,inactive,–
CC1=C(/C=C/C(C)=C/C=C/C(C)=C\C(=O)O)C(C)(C)CCC1,inactive,inactive,inactive,inactive,inactive,–
O[Si](CCCN1CCCCC1)(c1ccc(F)cc1)C1CCCCC1 (stereo not given),inactive,inactive,inactive,inactive,inactive,–
Cc1cc2c(cc1Cl)N(C(=O)Nc1ccnc3ccccc13)CC2,inactive,inactive,inactive,inactive,inactive,–
N=S(=O)(O)Cc1noc2ccccc12,inactive,inactive,inactive,inactive,inactive,–
CN1CCN(c2nc3cc(C(F)(F)F)ccc3n3cccc23)CC1,inactive,inactive,inactive,inactive,inactive,–
CSC(N)=NCCC[C@H](N)C(=O)O,inactive,inactive,inactive,inactive,inactive,–
CNc1cc(NS(=O)(=O)c2ccc(N)cc2)nc(NC)n1,inactive,inactive,inactive,inactive,inactive,–
O=C(O)c1cc(=O)cc(C(=O)O)[nH]1,inactive,inactive,inactive,inactive,inactive,–
NC(Cc1cccc(-c2ccccc2CP(=O)(O)O)c1)C(=O)O (stereo not given),inactive,inactive,inactive,inactive,inactive,–
CN(C)CCCc1cc(C(=O)Nc2ccc(-c3ccncc3)cc2)ccc1O,inactive,inactive,inactive,inactive,inactive,–

# Source: PubChem BioAssay (NCATS)
